PubChem BioAssay AID1117361 (Southern Research Institute, 2015)
In all, about 3,600 compounds went through this assay and about 900 (25%) were called active. How the calls were made is not given here. The list is a sample of the results. Potency and affinity values are given separately.

biological target: Protein Tat (Human immunodeficiency virus type 1 group M subtype B (isolate HXB2)) (UniProt P04608); assay: inhibitors of Tat binding to TAR RNA, dose response, counter-screen for Vif-APOBEC3G degradation inhibitor project, biochemical, fluorescence polarization, FAM-labeled TAR RNA (AID 1117361); conditions: outcome: dose series up to 100 µM unless noted; series mostly up to 100 µM; inhibition: at the top concentration

Compound	inhibition	outcome
COc1cc(NC(=O)c2cc3nc(C)cc(C)n3n2)c(OC)cc1Cl	8.78% (inactive)	
Cc1ccc2c(c1)c(CC(=O)Nc1ccc(C)c(F)c1)c(C(=O)O)n2C		inactive
Nc1ccc(-c2nc3cc(N)ccc3n2CCO)cc1		inactive
COc1ccc(S(=O)(=O)NCc2ccccn2)c(Cl)c1Cl	1.35% (inactive)	
CCN(CC)CCNC(=O)CCn1c(=S)[nH]c2cc3c(cc2c1=O)OCO3		inactive
C=CCn1cc(-c2ccccc2)cc(C#N)c1=O	5.41% (inactive)	
Cc1ccc(CSc2nc3c(c(N(C)C)n2)CCCC3)cc1		inactive
CCN(CC)CCCNC(=O)CSc1nc(-c2cccs2)cc(C(F)(F)F)n1		inactive
COC(=O)/C=c1\sc2n(c1=O)C(C)=CC(C)(C)N=2	1.36% (inactive)	
CCOC(=O)CCC(=O)N1CCOCCN(C(=O)CCC(=O)OCC)CCOCC1	2.7% (inactive)	
Cc1ccc(N=Cc2nc(-c3ccc(C)cc3)oc2O)cc1		inactive
CC(C)(C)NC(=O)CSc1nnc(-c2ccccn2)n1Cc1ccccc1		inactive
COc1ccc(CNC(=O)c2c(-c3cc(Cl)c(OC)c(Cl)c3)noc2C)cc1		inactive
OCCCNc1ncnc2c1[nH]c1ccccc12		inactive
CC(=O)Nc1cccc(-c2cc(-c3c(Cl)cccc3Cl)no2)c1		inactive
O=C(CCn1nc(-c2ccccc2)ccc1=O)N1CCCC1	8.11% (inactive)	
CN1CCN(S(=O)(=O)c2ccc(NC(=S)NC(=O)c3ccc(Cl)cc3)cc2)CC1	6.14% (inactive)	
Cc1cccc(OCCCC(=O)NC(C)c2ccccc2)c1 (stereo not given)	5.46% (inactive)	
CCn1c(=O)cc(N2CCC3(CC2)OCCO3)[nH]c1=O	16.2% (inactive)	
Cn1cc(Cl)c(C(=O)Nc2nc3ccccc3s2)n1		inactive
CCC(C)(c1nnnn1-c1c(C)cccc1C)N(N=O)c1ccccc1Cl (stereo not given)		inactive
CSCCC(NS(=O)(=O)c1ccc2c(c1)oc(=O)n2C)C(=O)NC1CCCc2ccccc21 (stereo not given)	5.41% (inactive)	
COc1ccc(S(N)(=O)=O)cc1C(=O)OCC(=O)NC(C)(C#N)C1CC1 (stereo not given)	7.42% (inactive)	

Compound	inhibition	outcome
O=c1cc(O)nc(SCc2ccccc2Cl)[nH]1	10.8% (inactive)	
CSc1nc(N)c(C#N)c(-c2ccccc2Cl)c1C#N	3.38% (inactive)	
COc1ccc(C2(O)CCN(Cc3nnnn3Cc3ccc(F)cc3)CC2)cc1		inactive
CC(C)(C)NCCCCOc1ccc(F)cc1	3.01% (inactive)	
CCOc1ccc(NC(=O)c2ccccc2NS(C)(=O)=O)cc1		inactive
Cc1c(O)nc(SCC(=O)Nc2ccc3c4c(cccc24)CC3)n(-c2ccc(F)cc2)c1=O	3.3% (inactive)	
CCOc1ccc(NC(=O)Cn2cncc2-c2ccc([N+](=O)[O-])cc2)cc1	6.82% (inactive)	
Cc1cc(C)nc(N2N=C(C(C)(C)C)CC2=O)n1	1.36% (inactive)	
COCCn1nnnc1C(c1cc2ccc(C)cc2[nH]c1=O)N(Cc1ccco1)Cc1cccs1 (stereo not given)	29.3% (inactive)	
COc1cc2cc(C(c3nnnn3C3CCCC3)N(C)C3CCCCC3)c(=O)[nH]c2cc1OC (stereo not given)		inactive
CCCN(CC(=O)Nc1ccccc1OC)C(=O)CSc1ccc(Br)cc1C	14% (inactive)	
CC(=O)Nc1c(O)nc(SCC(=O)Nc2ccc(C(C)=O)cc2)[nH]c1=O	14.3% (inactive)	
CSc1nc(C)cc(SCC(=O)Nc2ccccc2)n1	6.08% (inactive)	
COc1ccc(NC(=O)CSc2nnc(C)n2Cc2ccccc2)cc1		inactive
COc1cccc(NC(=O)CSc2nnnn2C(C)C)c1	3.38% (inactive)	
CCN(CC)S(=O)(=O)c1ccc(NC(=O)CSc2nnc(-c3cccc(OC)c3)n2C)cc1	2.73% (inactive)	
COc1ccc(NC(=O)CSc2nc(C)cc(C)n2)cc1	6.76% (inactive)	
Cc1ccc[n+](CC(=O)c2cc3ccccc3oc2=O)c1	10.8% (inactive)	
CCCc1nc(SCc2cccnc2)c2c(=O)n(C)c(=O)n(C)c2n1	3.38% (inactive)	
O=C(NCc1ccc2c(c1)OCO2)C1CCCN1C(=O)Nc1ccccc1 (stereo not given)	2.7% (inactive)	
CCn1c(=O)oc2cc(NC(=O)CCl)ccc21		inactive
COC(=O)Cn1ncn2c(cc3oc(C)cc32)c1=O	22.3% (inactive)	
O=C(Cn1c(/C=C/c2ccccc2)nc2ccccc21)Nc1ccc(F)cc1	8.19% (inactive)	

Compound	inhibition	outcome
Cc1ccnc(NS(=O)(=O)c2ccc(NC(=O)Cc3cccs3)cc2)n1		inactive
CCCCN(CCCC)S(=O)(=O)c1ccc(NC(=O)Cc2cccs2)cc1	10.2% (inactive)	
O=C(Nc1ccc2nc(-c3ccccc3)[nH]c2c1)c1cccs1	1.35% (inactive)	
CC(C)OCCCNC(=O)c1cccs1		inactive
CN(Cc1cn(C)nc1-c1cccc(Cl)c1)Cc1nccn1C		inactive
N#Cc1nc(Cc2ccccc2)oc1NCCCn1ccnc1	6.76% (inactive)	
O=C(COc1ccc(F)cc1)Nc1ccc(-n2cnnn2)cc1	3.38% (inactive)	
CCOC(=O)C1CCN(C(=O)C2CCN(c3nc4ccc(OC)cc4s3)CC2)CC1	4.77% (inactive)	
CCOC(=O)C1CCCN(CCC(=O)Nc2ccc3c(c2)CCC3)C1 (stereo not given)	1.36% (inactive)	
O=C(Nc1ccc2c(c1)OCCO2)N1CCN(c2ccccc2)CC1	10.1% (inactive)	
Cn1c(CN2CCCC2)nc2cc(NC(=O)Nc3ccccc3)ccc21		inactive
C/C(=C/C(=O)NCc1ccccc1)C(=O)O	8.78% (inactive)	
CN(C)c1ccc(N/C=C/C(=O)c2ccco2)cc1	1.36% (inactive)	
O=C(Nc1ccccc1C(F)(F)F)c1cc(-c2ccc(O)cc2)on1		inactive
O=C(CN(C(=O)CCNC(=O)c1ccco1)c1ccccc1)NC1CCCC1	4.77% (inactive)	
COc1ccc(/C=C/C2=NC(=C\N(C)C)/C(=O)O2)cc1	9.46% (inactive)	
Nc1nnc(CC2=CCCCC2)s1	3.38% (inactive)	
CCOc1ccc(/C=C2\NC(=S)NC2=O)cc1		inactive
O=C(Cn1[nH]c(=O)c2ccccc2c1=O)OCC(=O)N(Cc1ccccc1)Cc1ccccc1		inactive
CC(C)Cc1ccc(C(C)C(=N)N)cc1 (stereo not given)	4.95% (inactive)	
CC(C)N(C(=O)CO/N=C/c1cccc([N+](=O)[O-])c1)C(C)C		inactive
C=CCOc1ccc2c(c1)C(=NO)c1cc(OCC=C)ccc1-2	5.68% (inactive)	
O=C(Nc1c2c(nn1-c1ccc(F)cc1)CS(=O)C2)C12CC3CC(CC(C3)C1)C2 (stereo not given)	0.68% (inactive)	

Compound	inhibition	outcome
CC(C)NC(=O)C1CCCN(S(=O)(=O)c2cccs2)C1 (stereo not given)	0.68% (inactive)	
Cc1ccc2oc(=O)c3cnn(CC(=O)NC4CCCCC4C)c3c2c1 (stereo not given)	6.08% (inactive)	
O=C(c1cnn2cccnc12)N1CCN(Cc2ccc3c(c2)OCO3)CC1	2.73% (inactive)	
CC(=O)Nc1ccc(S(=O)(=O)N2CCN(CCCOc3ccccc3Cl)CC2)cc1	4.09% (inactive)	
O=C(COc1ccccc1Cl)NCCc1ccc2c(c1)OCCO2	2.73% (inactive)	
CCCCn1c(C(C)NC(=O)CC)nc2ccccc21 (stereo not given)		inactive
COc1ccc(CNS(=O)(=O)c2cc(Br)cc3c2N(C(C)=O)C(C)C3)cc1 (stereo not given)	0.82% (inactive)	
COCC(C)NC(=O)C1CC(c2cccc(Br)c2)=NO1 (stereo not given)	3.38% (inactive)	
COC(=O)CSC1=C(C#N)C(c2ccccc2)CC(=O)N1 (stereo not given)	2.03% (inactive)	
COc1ccc(C2C(C#N)=C(SCC(=O)Nc3ccc(C)cc3)NC3=C2C(=O)CC(C)(C)C3)cc1 (stereo not given)	6.14% (inactive)	
CCCNC(=S)NC1CCCC1	2.7% (inactive)	
Cc1ccc(C(=O)CSc2ccccn2)cc1	26.4% (inactive)	
Cc1nnc(SCc2cnc(-c3ccccc3)o2)[nH]c1=O	10.1% (inactive)	
CCOc1cc(C2NC(=O)NC(O)(C(F)(F)F)C2C(=O)c2ccccc2)ccc1OC (stereo not given)	2.03% (inactive)	
CN(C)CCNc1ncnc2c1sc1nc(-c3ccccc3)c3c(c12)CCCC3	14.8% (inactive)	
CSc1nc(N2CCOCC2)c2c3c(sc2n1)CCC3	1.65% (inactive)	
Clc1ccccc1Nc1c2c(nc3ncnn13)CCC2		inactive
CC(=O)NCc1c(Cl)cccc1-n1cccc1		inactive
CCCS(=O)(=O)NCc1cn2c(C)csc2n1	14.9% (inactive)	
CN(C(=O)COc1ncnc2sccc12)c1ccccc1	4.95% (inactive)	
CCCCNc1nc2ccccc2nc1NS(=O)(=O)c1cccs1	13.5% (inactive)	
COc1ccccc1NS(=O)(=O)c1cccs1	3.01% (inactive)	
Cc1cc(/C=C2\SC(=S)NC2=O)c(C)n1-c1ccc(O)cc1		inactive

Compound	inhibition	outcome
Cc1cc(/C=C2\SC(=S)NC2=O)c(C)n1-c1ccccc1		inactive
CCc1ccc(-n2c(SCc3c(C)noc3C)nnc2-c2ccncc2)cc1	1.36% (inactive)	
CCn1c(C(=O)N2CCc3ccccc3C2)cc2sccc21	8.11% (inactive)	
Cc1noc(C)c1C(=O)N1CCc2ccccc2C1	6.82% (inactive)	
CCC(C)(C)C1CCc2c(sc(NC(=O)c3ccoc3C)c2C(N)=O)C1 (stereo not given)	8.78% (inactive)	
COc1cc(NC(=O)c2nnn(Cc3ccc(SC)cc3)c2N)cc(OC)c1	2.7% (inactive)	
Cc1ccc(SCC(=O)c2sc(-c3ccccc3)nc2C)cc1		inactive [at 50 µM]
COC(=O)c1ccc(Cl)c(NC(=O)CN(c2ccc3c(c2)OCO3)S(C)(=O)=O)c1	2.05% (inactive)	
CS(=O)(=O)N(CC(=O)Nc1ccc2c(c1)OCO2)Cc1ccccc1	6.14% (inactive)	
O=C(NCc1ccc(F)cc1)c1c(O)c2cccc3c2n(c1=O)CCC3		inactive
Cc1ccc(C(=O)Nc2nc3ccccc3n2CCN2CCCC2)cc1	2.7% (inactive)	
CCN1C(=O)c2c(C)nc3ccccc3c2C1=O	13.7% (inactive)	
COCCCN1C(=O)N(c2ccc(F)cc2)C(=O)C1CC(=O)Nc1ccc(OC)cc1 (stereo not given)	5.01% (inactive)	
Cc1cc(C)c([N+](=O)[O-])cc1-c1ccc(/C=N/NC(=O)c2nonc2N)o1	6.08% (inactive)	
O=C(NNC(=O)c1ccccc1O)c1ccc(-c2ccc([N+](=O)[O-])cc2)o1	5.68% (inactive)	
NC(=S)N/N=C/c1ccc(-c2cccc([N+](=O)[O-])c2)o1	0.68% (inactive)	
N=C(c1cccc([N+](=O)[O-])c1)N1CCCCCC1		inactive
Cc1ccc(C(=O)OCc2cn3ccccc3n2)cc1	15.5% (inactive)	
COc1cccc(NC(=O)N2CCN(c3nnnn3-c3ccccc3)CC2)c1	9.9% (inactive)	
Cc1ccc(-n2nc(C)c3c(C)c(CCC(=O)O)c(C)nc32)cc1		inactive
Cc1cc(=O)nc2c3ccccc3n(C(C)C(=O)NCCC(C)C)n12 (stereo not given)		inactive
O=C(COc1ccc(S(=O)(=O)N2CCCC2)cc1)NCCC1=CCCCC1	22.5% (inactive)	
CCN(CC)CCCNC(=O)c1cn(CCOC)c(=O)c2c1c1ccccc1n2C	0.68% (inactive)	
